{"source": "PubChem BioAssay (NCI)", "note": "This is part of a sample that, as a whole, favours compounds with a hit. Of some 83,000 tested, about 20% had one in any assay.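 The endpoint reported here, percent growth, reads 100 for growth as untreated, 0 for no net growth and -100 for all cells dead.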 Values without a mark were called inactive. The source made the active and inactive calls."}
{"system": "NCI-H460 lung", "experiment": "NCI-60 one-dose screen, 48 h (100 = growth as untreated, 0 = no growth, -100 = all killed)", "settings": "10 µM unless noted", "method": "Growth inhibition of the NCI-H460 human Non-Small Cell Lung tumor cell line is measured as a screen for anti-cancer activity. Cells are grown in 96 well plates and exposed to the test compound for 48 hours. Compounds are tested at a single concentration, which is 10^-5 M for most compounds. The reported endpoint is percent growth (GI% or GIPRCNT), where numbers from 0 - 100% represent growth inhibition, and numbers from -100% - 0 represent cell death. For example, a value of 40 represents 60% growth inhibition. A value of 0 means no net growth occurred over the course of the experiment. A value of -40 indicates 40% of cells at the beginning of the experiment died by the end of the experiment. A value of -100 means all cells are dead at the end of the experiment.\nNCI-60 Human Tumor Cell Lines Screen was performed using the standard one-dose NCI protocol, which is described in more detail at https://dtp.cancer.gov/discovery_development/nci-60/default.htm.\nCompounds with GIPRCNT values below 10 were considered active. Activity score was based on GIPRCNT using the following formula: […]\nScore is 0 for GIPRCNT values of 100 or above, 50 for GIPRCNT values of 0, and 100 for GIPRCNT values of -100."}
{"smiles": "COc1cc(/C=C\\c2cc(/C=C\\c3ccc(O)c(OC)c3)n(C(=O)Nc3ccc(C(F)(F)F)cc3)n2)ccc1O", "growth": "18.3%"}
{"smiles": "CC(C)(C)[Si](C)(C)OC1[C@@H](O[Si](C)(C)C(C)(C)C)[C@@H](CNC(=O)NC(=O)NC(=O)CCl)O[C@H]1n1cnc2c(NC(=O)Nc3ccccc3)ncnc21", "note": "(stereo not given in full)", "growth": "43.5%"}
{"smiles": "COc1nccc2c(Sc3ccccc3)nc(N)nc12", "growth": "109%"}
{"smiles": "O=C(Nc1ccc([N+](=O)[O-])cc1)c1cc2ccccc2cc1O", "growth": "-33% (active)"}
{"smiles": "Cc1ccsc1C(=O)CC(=O)C(F)(F)C(F)(F)C(F)(F)F", "growth": "114%"}
{"smiles": "CCCCCCCCCCCC1=NC(C)(C)CN1C(C)C", "growth": "50.4%"}
{"smiles": "COc1ccc(CC2c3cc(OC)c(OC)cc3CC[N+]2(C)CCC(=O)OCCCCCOC(=O)CC[N+]2(C)CCc3cc(OC)c(OC)cc3C2Cc2ccc(OC)c(OC)c2)cc1OC", "note": "(stereo not given)", "growth": "100%"}
{"smiles": "ClCc1c(Cl)c(Cl)c(Cl)c(CCl)c1Cl", "growth": "73.8%"}
{"smiles": "O=S(=O)(Cc1ccc(Cl)cc1Cl)c1ccc(Cl)cc1", "growth": "18.4%"}
{"smiles": "C=CCOc1ccc2c(C)cc(=O)oc2c1", "growth": "99.6%"}
{"smiles": "Fc1ccc(-c2nc(-c3ccc(-c4nc5ccc(F)cc5[nH]4)cc3)no2)cc1", "growth": "67.4%"}
{"smiles": "CCCCc1nc(Cl)c(C2CC(c3ccc(S(N)(=O)=O)cc3)=NN2c2cc(Cl)cc(Cl)c2)[nH]1", "note": "(stereo not given)", "growth": "13.9%"}
{"smiles": "CCOCCNc1ccc(S(=O)(=O)c2ccc(N)cc2)cc1N", "growth": "109%"}
{"smiles": "O=C1Nc2ccc(Br)cc2/C1=N/c1nc(-c2ccccc2)cs1", "growth": "90.9%"}
{"smiles": "O=C(CC(=O)c1cccc(Cl)c1)c1cccc(Cl)c1", "growth": "21.6%"}
{"smiles": "COc1ccc2nc3cc(Cl)ccc3c(NC(=O)CSc3ccc(Cl)cc3)c2c1", "growth": "-84.4% (active)"}
{"smiles": "O=C(Nc1ccc(Cl)cc1)c1cc(-c2ccc(Cl)cc2)c2sc(=O)[nH]c2n1", "growth": "-5.14% (active)"}
{"smiles": "c1cc2c(cc1-c1cnc3nonc3n1)OCO2", "growth": "100%"}
{"smiles": "CCN(CC)c1ccc(/C=C2/NC(=O)NC2=O)cc1", "growth": "20.6%"}
{"smiles": "NC(=O)N/N=C\\c1ccc([N+](=O)[O-])o1", "growth": "105%"}
{"smiles": "CCN(CC)c1ccc2c(cc1=O)[C@@H](NC(C)=O)CCc1cc(OC)c(OC)c(OC)c1-2", "growth": "3.44% (active)"}
{"smiles": "CC(C)C/C=C/C=C/C(=O)N[C@@H](CC(N)=O)C(=O)N[C@@H]1C(=O)N[C@H](c2ccc(O)cc2)C(=O)N[C@H](CCCN)C(=O)N[C@H]([C@@H](C)O)C(=O)N[C@H](c2ccc(O)cc2)C(=O)N[C@H](c2ccc(O)cc2)C(=O)N[C@H]([C@H](C)O)C(=O)N[C@H](Cc2ccccc2)C(=O)N[C@H](CCCN)C(=O)N[C@H](c2ccc(O[C@H]3O[C@@H](CO)[C@@H](O)[C@@H](O)[C@H]3O[C@@H]3O[C@H](CO)[C@H](O)[C@H](O)[C@@H]3O)cc2)C(=O)N[C@H]([C@H](C)O)C(=O)N[C@H](c2ccc(O)cc2)C(=O)NCC(=O)N[C@H](CC(C)C)C(=O)N[C@H](C)C(=O)N[C@H](c2ccc(O)c(Cl)c2)C(=O)O[C@@H]1C(N)=O", "growth": "15.6%"}
{"smiles": "O=C1OCC2=C1C(c1ccccc1)c1cc3c(cc1N2CCO)OCO3", "note": "(stereo not given)", "growth": "-3.16% (active)"}
{"smiles": "O=C(O/C(=C/c1ccccc1)C(F)(F)F)c1ccccc1", "growth": "117%"}
{"smiles": "Nc1c(C(=O)C[C@@H](N)CO)ccc2c1C(=O)CCO2", "growth": "13%"}
{"smiles": "CC(=O)c1ccc(Br)c([N+](=O)[O-])c1", "growth": "109%"}
{"smiles": "COc1cc([N+](=O)[O-])cc(OC)c1OC", "growth": "109%"}
{"smiles": "N#CCCn1cnc2c(N)ncnc21", "growth": "108%"}
{"smiles": "CN1C(=O)N(C)C2C1NN=c1s/c(=C\\c3ccc(C(F)(F)F)cc3)c(=O)n12", "note": "(stereo not given)", "growth": "11.7%"}
{"smiles": "COc1cc(C2CC(=O)Nc3c2cnn3C)cc(OC)c1OC", "note": "(stereo not given)", "growth": "117%"}
{"smiles": "CCC(=O)NC1=C(Cl)C(=O)C(NC(=O)CC)=C(Cl)C1=O", "growth": "108%"}
{"smiles": "CCOC(=O)C1=C(C(=O)OCC)N(c2cc(OC)c(OC)c(OC)c2)C(N)=C(C#N)C1c1cc(=O)[nH]c2ccccc12", "note": "(stereo not given)", "growth": "105%"}
{"smiles": "COc1cc(C2CC(c3ccc(C)cc3)=NN2C=O)ccc1Oc1nc2c(c(=O)n(C)c(=O)n2C)n1C", "note": "(stereo not given)", "growth": "98.6%"}
{"smiles": "COC(=O)c1ccc2c(c1)nc(-c1cc3ccccc3[nH]c1=O)n2-c1cc(C(C)(C)C)[nH]n1", "growth": "45.4%"}
{"smiles": "FC(F)(F)c1nn[nH]n1", "growth": "117%"}
{"smiles": "CC1(C)CC(=O)c2cc3c(N)c(C(=O)Nc4ccc(Cl)cc4)sc3nc2C1", "growth": "109%"}
{"smiles": "COc1ccc(-c2nn(C(=O)NCCN(C)C)cc2-c2ccncc2)cc1Cl", "growth": "27.4%"}
{"smiles": "O=C(NCCN1CCCCC1)n1cc(-c2ccncc2)c(-c2ccc(Cl)c(O)c2)n1", "growth": "91.5%"}
{"smiles": "O=C(CSc1nnc(Cc2ccccc2Nc2c(Cl)cccc2Cl)n1-c1ccccc1)N1N=C(c2ccc3ccccc3c2)CC1c1ccc(Cl)cc1", "note": "(stereo not given)", "growth": "106%"}
{"smiles": "CCOC(=O)C1C(=O)C=C(c2ccccc2)CC1c1sc(N(C)Cc2ccccc2)nc1Cl", "note": "(stereo not given)", "growth": "93.3%"}
